Bioassay records: PubChem BioAssay, National Center for Advancing Translational Sciences (NCATS)
Only a selection was taken, and hits are over-represented in it overall.
Pin1 inh: human Pin1 inhibition. 0.009% of 390,000 active. AID 504891. Q13526. Pin1 FP peptide displacement, HiFluor488, 10 min. Potency, µM (series often up to 115 µM), without a hit: at the top dose activity, negative = inhibition, hits mostly inhibitors; active = well fitted inhibition curve with a large enough effect in the polarisation, with a control signal flat, not every such curve was filed as active; inconclusive = small, poorly fitted or top-dose-only effect, or effect the other way, or a change in a side signal; inactive = no such curve, though single readings can be large or run the other way; the % refers to the polarisation; note: potency is the fitted concentration of half-maximal effect
Target sequence (Q13526 whole entry, looked up): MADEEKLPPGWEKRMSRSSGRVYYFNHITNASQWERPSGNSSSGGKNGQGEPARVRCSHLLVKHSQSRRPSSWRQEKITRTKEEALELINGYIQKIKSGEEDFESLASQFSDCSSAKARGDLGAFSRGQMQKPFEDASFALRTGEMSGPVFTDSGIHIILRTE
PGK inhibitor: T. brucei PGK inhibition; P07378; PGK/GAPDH coupled, Kinase-Glo luminescence, 60 min; Potency, µM (top dose mostly 57.5 µM), for inactives: at the top dose activity change, negative = inhibition, usual class: inhibitors; 0.043% of 380,000 active; AID 602233; note: potency is the fitted concentration of half-maximal effect; nearly all actives have a fitted effect of over 60% in size
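Recombinant glycosomal PGK reaction used 1,3-bisphosphoglycerate generated in-well by GAPDH (100nM final) in 100mM TEA pH 7.6, 5mM MgCl2, 0.01% Tween-20. After 60 minutes at room temperature, ATP was read by Kinase-Glo Plus luminescence end-point.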
PI4K2A block: blocks human PI4K2A kinase activity; 0.13% of 420,000 active; Q9BTU6; purified PI4K2A, ADP-Glo luminescence, 1 h; active compounds read low; activity change, negative = inhibition, % at 76.9 µM; AID 1346378; in the data active = activity change below about -50%; inconclusive = mostly about -30% to -49%;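 note: -100% = wells without enzyme as full effect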
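PI4K2A activity was measured by ADP-Glo luminescence: enzyme (4 ug/mL stock) and phosphatidylinositol (1.2 mM stock) in Tris pH 7.5/MgCl2/EGTA/Triton X-100 buffer were reacted with ATP (300 microM stock) for one hour at ambient temperature.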
Tb PFK inh: inhibitors of T. brucei phosphofructokinase | T. brucei PFK, ADP-Glo luminescence | O15648 | Potency, µM (series often up to 57.5 µM), without a hit: top-dose activity, negative = inhibition, usual class: inhibitors | 0.17% of 330,000 active | AID 485367;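 note: potency is the fitted concentration of half-maximal effect; 0% = uninhibited 1x PFK enzyme wells and -100% = no-enzyme wells; nearly all actives have a fitted effect of over 60% in size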
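PFK 1.25 nM, F6P 0.5 mM, ATP 0.1 mM, 0.1 M TEA pH 8.0, 5 mM MgCl2, 0.01% Tween20, 0.1% BSA; 45 min RT. ADP-Glo readout. qHTS titration up to 57 uM; curves fitted, compounds curve-classed.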
PI5P4K alpha inh: PI5P4K alpha (human) kinase inhibition; PI5P4Kalpha enzyme, ADP-Glo luminescence, 60 min; active compounds read low; max response, %; 1.2% of 330,000 active; AID 652105; active = max response of -50% or lower; inconclusive = between -30% and -50%; inactive = -30% or higher; note: value at the top dose of about 77 µM
Target sequence (P48426 whole entry, looked up): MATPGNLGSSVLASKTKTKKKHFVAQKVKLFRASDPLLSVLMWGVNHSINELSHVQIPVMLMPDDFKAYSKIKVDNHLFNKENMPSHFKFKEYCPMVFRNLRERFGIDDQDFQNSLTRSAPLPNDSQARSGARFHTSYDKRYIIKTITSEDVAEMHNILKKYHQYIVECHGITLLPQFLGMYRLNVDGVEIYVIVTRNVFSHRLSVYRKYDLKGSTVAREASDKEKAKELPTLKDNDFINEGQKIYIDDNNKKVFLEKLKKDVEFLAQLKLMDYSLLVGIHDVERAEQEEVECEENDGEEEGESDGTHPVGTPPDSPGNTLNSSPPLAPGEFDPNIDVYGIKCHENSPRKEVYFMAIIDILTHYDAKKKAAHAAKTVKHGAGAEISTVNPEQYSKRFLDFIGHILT
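Quantitative HTS of the MLSMR library against PI5P4Kalpha with substrate. ATP added last at 5 microM final; room temperature, 60 minutes. Remaining ATP depleted, ADP converted and read as luminescence.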
* hit, by the source's call; i = inactive; u = inconclusive; x = no result shown. Unless noted, calls come from the whole dose curve; as a rule, active = well fitted curve in the direction sought with a large enough effect; inconclusive = small, poorly fitted or top-dose-only effect, or another doubt; inactive = no such curve, though single readings can be large; an effect the other way counts as inactive or inconclusive. Unless noted, % is set by controls: 0 for no effect and ±100 for the full control effect.

SMILES	Pin1 inh	PGK inhibitor	PI4K2A block	Tb PFK inh	PI5P4K alpha inh
Cc1onc(-c2ccccc2)c1C(=O)Cl	x	x	-3.7	x	x
CC12CCC3c4ccc(O)cc4CCC3C1CCC2=O (stereo not drawn)	0.6%	-6.9%	3.9	-5.7%	0.1
Cn1c(NN)nc2c1c(=O)n(Cc1ccccc1)c(=O)n2C	-9.8%	-19.3%	-10.5	0.9%	-58.3*
N#Cc1nc(Nc2cccc(F)c2)nc(NC2CCCC2)n1	-8.7%	x	x	x	x
O=C(O)c1ccccc1N/N=C\c1ccnc2ccccc12	-3.1%	-3.5%	1.1	-5.3%	-68.2*
CC1(C)CC(=O)C=C(Nc2ccc(O)c(C(=O)O)c2)C1	-14.9%	3.4%	-9.8	0.3%	-93.6*
N#CCc1ccc(NC(=O)/C=C/c2ccc([N+](=O)[O-])o2)cc1	-5.9%	-16.6%	-12.6	-5.0%	-59.4*
C=CCn1c(SCC(=O)C(C)(C)C)nnc1-c1ccc(Cl)cc1	x	x	1.4	x	x
Cc1cccc(NC(=O)c2sc3nc(N)c(C#N)cc3c2N)c1	2.2%	-1.0%	1.7	-0.4%	-50.7*
Cc1sc2nc(SCC(=O)c3ccc(O)c(O)c3)n(C)c(=O)c2c1C	x	x	-15.9	x	x
N=C1/C(=C\c2ccc(-c3cccc(C(=O)O)c3)o2)C(=O)N=C2SC=C(c3ccccc3)N12	u	u	-2.9	0.2%	-98.2*
O=C(/C=C/c1ccc(O)c(O)c1)c1ccc(S(=O)(=O)N2CCCCCC2)cc1	u	-0.5%	-16.1	0.7%	-64.4*
COc1ccc(CCNC(=O)CSc2nc3sc(C(=O)O)c(C)c3c(=O)[nH]2)cc1OC	-1.4%	8.7%	-0.1	0.3%	-70.7*
Cc1[nH]n(-c2ccccc2)c(=O)c1C(c1cc(Cl)ccc1O)c1c(C)[nH]n(-c2ccccc2)c1=O	-2.7%	-7.5%	-51.0*	x	x
CC1(CC(=O)N/N=C/c2cc([N+](=O)[O-])c(O)cc2O)OCCO1	-13.2%	-13.3%	0.5	-12.2%	-64.1*
Cc1ccc(Nc2nnc(SC/C(O)=C(\C#N)c3nc4ccccc4[nH]3)s2)c(C)c1	32.6%	2.3%	-2.9	4.5%	-60.0*
C=CCN(c1ccccc1)S(=O)(=O)c1cccc(C(=O)NNC(=O)c2ccccc2O)c1	-2.5%	i	4.5	-12.7%	-55.6*
COCCOCC(OC)OC	x	x	-4.8	x	x
C[C@@H]1COc2cc(F)ccc2S(=O)(=O)N1C	x	x	-0.5	x	x
N#CC1=C(N)SC(N)=C(C#N)C1c1c(Cl)cccc1Cl	u	-3.4%	-4.4	-5.5%	-65.2*
Cc1ccc(NS(=O)(=O)c2ccc3c(ccn3C)c2)cc1C	1.9%	x	x	x	x
O=C(Nc1ccccc1)Nc1ccc(C(=O)N2CCCC2)cc1	1.4%	u	-62.3*	-21.9%	-26.3
Cc1ccc(C2C3=C(CCCC3=O)Nc3[nH]c(=S)[nH]c(=O)c32)cc1 (stereo not drawn)	7.5%	-0.9%	-2.2	1.7%	x
N#CC1=C2SCN(C3CCCCC3)CN2C(=O)CC1c1ccc(Br)cc1 (stereo not drawn)	u	-2.5%	-2.2	x	x
C#CCNC(=O)C[C@H]1C[C@@]2(C(=O)OC)C(=C[C@H](C(C)C)O[C@@H]2C2CC2)N(CCCCCCCC)C1=O	x	x	-1.0	x	x
SMILES	Pin1 inh	PGK inhibitor	PI4K2A block	Tb PFK inh	PI5P4K alpha inh
O=C(Nc1ccc(C(=O)N2CCCCC2)cc1)c1ccccc1	-4.5%	-25.0%	u	x	-26.5
CSc1nsc(SCC(=O)Nc2ccc(C(=O)O)cc2)n1	-8.3%	-6.6%	1.5	-9.6%	-51.0*
COc1cc(/C=N/NC(=O)c2nonc2C)ccc1O	4.8%	-12.8%	-10.1	1.9%	-4.0
O=[N+]([O-])c1cnc(Sc2ccncn2)c([N+](=O)[O-])c1	x	-7.0%	-8.4	x	-74.3*
C=CCn1c(SCC(=O)c2ccc(O)c(O)c2)nnc1-c1ccc(C)cc1	-10.0%	-9.8%	-2.1	-4.8%	-2.8
O=C1c2cc(Br)ccc2N(Cc2ccc(Br)cc2)S(=O)(=O)C1c1cc(Cl)c(Cl)cc1[N+](=O)[O-] (stereo not drawn)	u	-9.6%	-4.4	-0.3%	-60.7*
O=C(Nc1c(-c2ccc(F)cc2)nc2ncccn12)C1CC1	x	x	-0.8	x	x
CCOc1cc(/C=C2/C(=O)ON=C2C)cc(Br)c1O	8.5%	7.6%	-0.9	-3.8%	-66.8*
COC(=O)c1ccc(=O)c2nc3/c(=C/O)c(O)cc(=O)c3[nH]c12	7.08µM*	-8.4%	-19.6	-18.3%	-74.0*
CCc1ccc(O)c(N=Cc2ccccc2O)c1	4.5%	i	1.8	-1.4%	x
Cc1cccc(NC(=S)NC(=O)/C=C/c2ccco2)c1	1.8%	-8.8%	-12.9	-1.3%	-64.3*
